Tested on: VDR:RXRa (NR concentration 270 nM, RXRa partner concentration 90 nM)
Experiment: PBM binding z-score (relative to random genomic background probes); higher = stronger binding; sequences stand for … in GC…GCGATTGACAGCGTAGAATGAAGG
Method: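 Protein-binding microarray (Agilent 4x180K custom design, double-stranded 60-nt probes: 5' GC cap, 34-nt variable region, 24-nt constant primer region; full probe sequence given). Purified or IVT nuclear receptor:RXRα heterodimers (3:1 NR:RXRα, mostly 270:90 nM) or homodimers were incubated for 1 h in PBS with 2% milk and no ligand, then detected with Alexa488 antibodies. Fluorescence from o1-orientation probes (~5 replicates averaged) was converted to z-scores against 500 random hg19 background probes. Variable regions are seed direct-repeat (DR0–DR5) sites, all their single-nucleotide variants and half-site ablations.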

Point of comparison: CTACCAAGGTGAACAAGGTCTTTGATTACTATTC, PBM binding z-score 3.6. Against it:
- TAGCCTAGGTCATTGGGCAAGTATAGTACGCATC — lower, 2.09
- TCGTGTAGATCAGCAGGTTAAGAAAGCTGGCCAA — lower, 0.0438
- AGTCAAAGTTCAGGACGAAGTAACGTAAAGCACG — lower, 2
- CGTCAAAGTTCAACTAAGGTAAGGTAAAGCACGC — higher, 4.17
- CGTCCAACGTCAGAGAGGTCAGTGAATGCCGAGT — lower, 3.23
- ATACCAAGGTGAGCGTGAGGTCGTTGATACTAAC — lower, 3.32
- CGTCAAAGTTCAAGGTAACGGAACAGAAAGCAGC — higher, 3.63
- CCTACTGGACCATTCAGAGGTCATTGATCATATG — higher, 3.95
- ACTATTAGTTGACTTAGGGCAAGCGATACGACGC — lower, 0.174
- GCTGGGAGGACAAGGTCAGAGCTTTGTCCGTAGA — lower, 1.4
- GCTGCTAGGTCAGGTTGATCAGCTAACGGGTACG — lower, 0.431
- TCTGCTAGGTAAACGATGGTCAGCTAATCTGCTA — lower, -0.409
- TCTCGTAGATCAAGCAGGTTAAGAAAGCCTGAGT — lower, -0.00505
- ACTAGCAGGCCAAGGGTCAGTCAAGATTAGTCCG — lower, 1.12
- TAGCCTAGGTCATTCCGGGGCCAGTATAGAAAGC — lower, 2.94
- GCAGACAGGTGAAACGCAAGTAACTCAGGGTGGC — lower, -0.526
- CCGAGTAGGTTATGGGGCATTCCGGCAACGGTGA — lower, -0.216
- TTACCAAGGGGAGCTGAGGTCGTTGATCCAACTC — lower, 2.08
- ATCGAAAGGTCGAAGTTGAGTATACCCACCCGAA — lower, 3.08
- CGTCCAAGGTCAATGCTGGGTCAGTGAAAGCATT — higher, 4.79
- TCTCGGAGGACACGAAGGTCAGAGGTTTCCAGAG — lower, 2.59
- TTACCAAGGTGAGCTGAGGTCGTTGCTCCAACTC — higher, 4.1
- AGAACGAGGGCATTGAGTTGATAGCACGGGTGGC — higher, 5.24
- GCAGACAGGTGAAACGCAGGCAACTCAGGGTGGC — lower, -0.567
- GCTAGTTGGTCAGTAAAAGCTCACACACCGGTCG — lower, -0.481
- CCTCCGAGGACAGAAGGTCAGAGCTGTCCGCTTT — lower, 1.36
- ACTATTTGTTGACTTAGGGCAACCGATACGACGC — lower, 0.227
- ATCTCTAGGTCAAGATAGTTCAGTGAATGCAAAT — higher, 4.44
- CCTAGCAGGCCCGGGTCACTCAAGCATTTCGCTT — lower, 1.43
- TCAAATAGGTAAATGCTAGGTGAAAGTCCGATCT — lower, 0.866
- TGTCAAAGTTCGAAGGTAACGTAAGTATCCACAC — lower, 1.78
- GCTTACGGGTCAAAGATTATAGCATGAATAGAAT — lower, 3.28
- CCTGCTAGGTCAACGGTCAGCTAAAGCAGCTCGC — lower, 1.58
- TCTAGCAGGCCAGAGGGTCATTCAAGAGGTACGG — lower, 2.25
- ATATGTAGGTTATCGGGTTATTCAGTTTGCGCAT — lower, 3.47
- CCGACTGGGGCAGAAGGTTACCATAAGCCAGCCC — lower, -0.302
- TGTCAAAGTTCAAAGGAAACGTAAGTATCCACAC — higher, 3.86
- AATACAGGGTCACTAGGCCGGAGTAGGTACGAAT — higher, 4.11
- TCGAGTAGGTTAGTCTGGGCATTCAGCCAACATA — lower, -0.0618

Source: the supplement of paper PMC6555819
